Bioassay records from PubChem BioAssay.
HepG2 viability = counter-screen for TGF-b inhibitors: cytotoxicity in HepG2 cells; HepG2 CAGA-GFP viability, ATP luminescence, 18 h; Potency, µM (top dose mostly 46.1 µM), for the others: at the top dose activity change, negative = cytotoxicity, most hits filed as cytotoxic; 410,000 compounds, 0.76% hits; AID 588856; further: potency means the concentration at half of the fitted maximal effect
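CellTiter-Glo luminescence gave cytotoxicity after 18 hours at 37 degrees C. The cells were HepG2 CAGA-GFP in 1% FBS DMEM, stimulated with 500 pg/mL TGF-beta after compound addition. %Activity was normalised to no-cell wells (complete cell-killing) and DMSO (no toxicity), and curves were fitted and classified.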
IL1B secr inh = inhibitors of inflammasome signaling (IL-1 beta secretion); THP-1 LPS/ATP IL-1B secretion, AlphaLISA, 16 h; stronger effect = lower value; activity change, % at 57.5 µM; 360,000 compounds, 4.7% hits; AID 743279; in the data active means activity change below about -50%; inconclusive means mostly about -30% to -49%; further: on the % scale 0 is the no-effect control and ±100 the full control effect
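THP-1 cells pretreated 1 hr with compounds (up to 57.5 uM final), then stimulated with LPS (250 ng/mL final) plus ATP (1.25 mM final); secreted IL-1B measured by AlphaLISA after 16 hr, decreased signal indicating inhibition.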
DT40 TDP1 CPT = DT40-hTDP1 cell growth loss with CPT | chicken DT40 Tdp1-/-;hTDP1 cells + 20 nM CPT, ATP luminescence, 48 h | Potency, µM (highest dose often 46.2 µM), for inactives: top-dose activity change, negative = growth inhibition, hits mostly inhibitors | 420,000 compounds, 12% hits; further: potency means the concentration at half of the fitted maximal effect; on the % scale 0 is the no-effect control and ±100 the full control effect; nearly all actives have a fitted effect of over 55% in size
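Chicken DT40 Tdp1-/- cells complemented with human TDP1, 400 cells/well, exposed to compounds plus 20 nM camptothecin for at least 48 h at 37 C; viability read as ATP content by CellTiter-Glo luminescence.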
TDP1 inh = blocks human tyrosyl-DNA phosphodiesterase 1. Q9NUW8. recombinant TDP1, AlphaScreen DNA substrate cleavage. Potency, µM (titrated, usually from 130 µM), for the others: top-dose activity change, negative = inhibition, hits mostly inhibitors. 350,000 compounds, 0.28% hits; further: potency means the concentration at half of the fitted maximal effect; on the % scale 0 is the no-effect control and ±100 the full control effect; nearly all actives have a fitted effect of over 40% in size
Target sequence (Q9NUW8 whole entry, looked up): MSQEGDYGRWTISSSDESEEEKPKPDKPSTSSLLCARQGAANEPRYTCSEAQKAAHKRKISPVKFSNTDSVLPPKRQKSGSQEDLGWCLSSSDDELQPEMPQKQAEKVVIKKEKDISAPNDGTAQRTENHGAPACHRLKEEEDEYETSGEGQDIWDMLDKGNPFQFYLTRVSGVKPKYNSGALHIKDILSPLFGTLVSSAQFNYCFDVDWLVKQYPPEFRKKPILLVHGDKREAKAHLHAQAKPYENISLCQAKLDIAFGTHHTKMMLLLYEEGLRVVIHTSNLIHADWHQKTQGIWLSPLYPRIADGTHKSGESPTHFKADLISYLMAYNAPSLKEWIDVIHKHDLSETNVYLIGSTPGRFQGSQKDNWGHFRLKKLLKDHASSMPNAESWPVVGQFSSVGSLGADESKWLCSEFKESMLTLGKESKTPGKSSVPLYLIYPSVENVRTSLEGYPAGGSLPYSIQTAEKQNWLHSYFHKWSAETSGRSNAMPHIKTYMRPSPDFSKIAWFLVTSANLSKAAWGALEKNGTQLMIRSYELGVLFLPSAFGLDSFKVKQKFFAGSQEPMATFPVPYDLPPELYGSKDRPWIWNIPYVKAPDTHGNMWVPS
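Steps: enzyme plus compound, 15 min RT; add biotin/phosphotyrosine-FITC oligonucleotide (15 nM final), react 5 min; add donor/acceptor beads (10 ug/ml final), 10 min; read AlphaScreen. Tdp1 at 1 nM final.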
TGFb inhibitor = blocks TGF-b signaling | HepG2 CAGA-GFP TGF-b/SMAD3 reporter, GFP fluorescence, 18 h; TGF-beta stimulated, 500 pg/mL final | Potency, µM (doses to about 46.1 µM), without a hit: top-dose activity, negative = inhibition, most hits filed as inhibitors | 410,000 compounds, 1.2% hits | AID 588855; further: potency means the concentration at half of the fitted maximal effect; on the % scale 0 is the no-effect control and ±100 the full control effect; nearly all actives have a fitted effect of over 65% in size
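HEPG2 CAGA-GFP, 1000 cells/well; 2 h settle, 37 C; cpd via pin tool; TGF-b 500 pg/mL final; 18 h, 37 C; GFP imaging ex488/em500-530; %Activity normalised to -TGF-b and +DMSO controls; CRC fit, curve class.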
DT40 TDP1 no CPT = qHTS for Inhibitors of human tyrosyl-DNA phosphodiesterase 1 (TDP1): qHTS in cells in absence of CPT; DT40 Tdp1-/- hTDP1 cells, no CPT, ATP luminescence, 48 h; Potency, µM (series often up to 46.2 µM), inactives show at the top dose activity change, negative = growth inhibition, actives largely listed as inhibitors; 420,000 compounds, 15% hits; AID 686978, 2013; further: potency means the concentration at half of the fitted maximal effect; on the % scale 0 is the no-effect control and ±100 the full control effect; nearly all actives have a fitted effect of over 55% in size
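Camptothecin absent (DMSO only). Human TDP1-complemented DT40 knockout cells, 400 cells/well, 37 °C for minimum 48 hr; ATP measured via CellTiter-Glo, 30 min dark incubation, luminescence.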
Starred values were filed as active, the others as inactive; ? = inconclusive; · = no result shown; ! = not confirmed by another sample; [ ] = dose if it differs, or a comment. The list is not random: actives were taken first. Their share in the collection is about 18%. Unless noted, the call rests on the fitted dose curve; in most records, active means well fitted curve in the direction sought with a large enough effect; inconclusive means small, poorly fitted or top-dose-only effect, or another doubt; inactive means no such curve, though single readings can be large; an effect the other way counts as inactive or inconclusive.

SMILES	HepG2 viability	IL1B secr inh	DT40 TDP1 CPT	TDP1 inh	TGFb inhibitor	DT40 TDP1 no CPT
CCN(CC)C(=O)c1ccc(NC(=O)c2cccc(S(=O)(=O)N3CCN(Cc4ccccc4)CC3)c2)cc1	8%	?	18µM*	·	?	13µM*
CCC1C(c2ccccc2)NC(c2ccccc2)CC1(O)c1ccc(F)cc1 (stereo unspecified)	-30%	-16	?	·	?	23µM*
Nc1c(C(=O)Nc2ccc(F)c(Cl)c2)sc2nc3c(cc12)N1CCC3CC1	-28%	·	·	2%	?	·
O=P1(c2ccccc2)CC=CC1	17%	27	-9%	·	27%	-2%
COc1ccc2[nH]c(C)c(CCNCc3cc(OC)c(OC)c(OC)c3)c2c1	3%	4	?	5%	4%	-60%
Cc1cccc(-n2c(/C=C/c3c(C)[nH]c4ccccc34)nc3ccccc3c2=O)c1	-43%	·	?	-2%[12.3 µM]	3%	?
CCCOP(=O)(OCCC)C(Nc1ccc(C(C)C)cc1)c1ccc([N+](=O)[O-])cc1 (stereo unspecified)	7%	?	?	7%	?	16µM*
CCOP(=O)(OCC)/C(=N/OC(=O)c1ccccc1C)C(N)=O	-24%	-103*	?	0%	-26%	13µM*
CCC(=O)[C@@H](C)[C@@H](O)[C@H](C)C[C@@H](C)C1OC(=O)C[C@@]2(O)CC=C(C)C(O2)C(C)=CCCC[C@H](O[C@H]2C[C@@H](OC(N)=O)[C@H](O)[C@@H](C)O2)C=C[C@H](C)C[C@H]1C (stereo partly specified)	·	-21	0.46µM*	·	·	0.52µM*
CCc1ccc(CN2CCN(Cc3ccc(SC)cc3)CC2)cc1	-91%	-91*	?	-1%	?	21µM*
CC1=C2CCC3C(CCC4=CC(=O)CCC43C)C2CC1 (stereo unspecified)	-19%	-16	?	·	-25%	29µM*
Ic1ccccc1CN[C@@H]1C2CCN(CC2)[C@@H]1C(c1ccccc1)c1ccccc1	11µM*	-50*	12µM*	·	?	6.5µM*
Clc1ccc(CCC(Cn2ccnc2)Sc2c(Cl)cccc2Cl)cc1 (stereo unspecified)	13µM*	0	?	·	?	26µM*
CC(CCN1CC1)=NNC(=O)Nc1cccc2ccccc12	-11%	0	7.3µM*	·	?	8.2µM*
CCC(=O)O[C@@](Cc1ccccc1)(c1ccccc1)[C@@H](C)CN(C)C	·	·	?	6%[56.1 µM]	·	?
COc1cc(OC)cc(C(=O)Nc2nc(-c3nnn(-c4ccc(C)cc4)c3C)ns2)c1	-22%	·	?	0%	?	?
CCc1cccc(CC)c1N(COC)C(=O)CCl	-7%	-19	21µM*!	8%[56.1 µM]	-12%	?
Cc1ccsc1C(=O)C1CCCN(Cc2cccn2-c2ccccn2)C1 (stereo unspecified)	-28%	-25	21µM*	3%	-14%	?
O=c1c2ccccc2nc(/C=C/c2ccc(O)c(O)c2)n1-c1ccccc1	-37%	-16	?	·	-11%	26µM*
CC(C)c1ccc(NC(=O)C2CCN(S(=O)(=O)c3ccc(Br)s3)CC2)cc1	-18%	·	?	-2%[12.3 µM]	-9%	?
O=C(Nc1cc2c(cc1C(=O)c1ccc(Br)cc1)OCCO2)c1ccc(Cl)cc1	-10%	·	23µM*	3%[2.28 µM]	-12%	?
O=C(c1ccc(Cl)cc1)C1CCCN(Cc2cccc3cnccc23)C1 (stereo unspecified)	-50%	-7	21µM*	0%	?	6.5µM*
COc1cc(-c2ccc(-[n+]3nc(-c4ccccc4)nn3-c3ccc([N+](=O)[O-])cc3)c(OC)c2)ccc1-[n+]1nc(-c2ccccc2)nn1-c1ccc([N+](=O)[O-])cc1	·	·	2.7µM*	·	·	6µM*
CC1OC(OC2C(O)CC(OC3C(O)CC(OC4CCC5(C)C(CCC6C5CCC5(C)C(C7=CC(=O)OC7)C(O)CC65O)C4)OC3C)OC2C)CC(O)C1O (stereo unspecified)	-44%	-99*	1.5µM*	·	?	0.82µM*
COc1ccc(S(=O)(=O)N(C)C[C@H]2OCCCC[C@H](C)Oc3ccc(N(C)C)cc3C(=O)N([C@H](C)CO)C[C@@H]2C)cc1	1%	27	?	·	6%	?
SMILES	HepG2 viability	IL1B secr inh	DT40 TDP1 CPT	TDP1 inh	TGFb inhibitor	DT40 TDP1 no CPT
O=C(c1ccc(-c2ccccc2)c(F)c1)C1CCCN(CCO)C1 (stereo unspecified)	-22%	-75*	?	7%	?	?
CCOC(=O)c1ncn2c1CN(C)C(=O)c1cc(N=[N+]=[N-])ccc1-2	·	·	·	10%	·	·
O=C(O)c1ccc(/C=C/c2nc3ccccc3c(=O)n2-c2ccc(Br)cc2)cc1	-3%	?	-29%	0%	-5%	?
COc1ccc(N2CCN(C(=O)CCCCCn3c(=S)[nH]c4ccc(N5CCOCC5)cc4c3=O)CC2)cc1	-17%	-22	4.1µM*	·	1%	2.9µM*
Cc1cccc(-n2c(/C=C/c3cccc4ccccc34)nc3ccccc3c2=O)c1	-34%	·	9.2µM*	3%	?	6.5µM*
CCN(CC(=O)Nc1ccccc1C(F)(F)F)C(=O)CCSc1ccc(F)cc1	-13%	-14	-24%	·	-11%	?
CCNN	·	·	·	-7%	·	·
CC(=O)N1c2ccc(S(=O)(=O)N3CCCC(C(=O)Nc4cc(C)cc(C)c4)C3)cc2CC1C (stereo unspecified)	-23%	-3	?	·	-26%	?
CN(C)C/C=C(\c1ccc(Br)cc1)c1cccnc1	-28%	-25	-28%	6%	25%	?
